KB-V1 cytotox: qHTS assay for MDR1-selective chemotherapeutics: Primary screen using the drug-selected MDR subline cells KB-V1; actives 3.4% (n = 400,000); AID 1347076, 2019; Potency, µM (highest dose often 46.1 µM), most hits filed as cytotoxic; KB-V1 MDR cells viability, CellTiter-Glo, 72 h; note: nearly all actives have a fitted effect of over 60% in size
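Luminescent ATP read-out (CellTiter-Glo, 10 min) measures survival of drug-selected KB-V1 MDR cells after 72 h, 37 degrees C compound exposure. Medium: phenol-red-free DMEM, 10% FBS. Values from fitted concentration-response curves.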
HepG2 viability: qHTS for Inhibitors of TGF-b: Cytotox Counterscreen; HepG2 CAGA-GFP viability, ATP luminescence, 18 h; AID 588856, 2011; actives 0.76% (n = 410,000); Potency, µM (top dose mostly 46.1 µM), usual class: cytotoxic
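CellTiter-Glo luminescence gave cytotoxicity after 18 hours at 37 degrees C. The cells were HepG2 CAGA-GFP in 1% FBS DMEM, stimulated with 500 pg/mL TGF-beta after compound addition. %Activity was normalised to no-cell wells (complete cell-killing) and DMSO (no toxicity), and curves were fitted and classified.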
HT1080-NT tox: qHTS for induction of synthetic lethality in tumor cells producing 2HG: qHTS for the HT-1080-NT fibrosarcoma cell line; HT-1080-NT fibrosarcoma viability, CellTiter-Glo ATP luminescence, 48 h; Potency, µM (top dose mostly 46.1 µM), usual class: cytotoxic; AID 686970, 2013; actives 1.6% (n = 360,000);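 note: NT is the 2HG producing partner of a matched IDH1 knockdown line; nearly all actives have a fitted effect of over 55% in size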
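HT-1080-NT; 750 cells/well; 5% FBS RPMI; 48 h compound, 37 degrees C; CellTiter-Glo luminescence; curve fitting and curve-class assignment.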
TGFb inhibitor: qHTS for Inhibitors of TGF-b; HepG2 CAGA-GFP TGF-b/SMAD3 reporter, GFP fluorescence, 18 h; TGF-beta stimulated, 500 pg/mL final; Potency, µM (top dose mostly 46.1 µM), most hits filed as inhibitors; actives 1.2% (n = 410,000); AID 588855, 2011; note: nearly all actives have a fitted effect of over 65% in size
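Inhibition was scored as loss of TGF-beta-induced (500 pg/mL final, 18 hours, 37 degrees C) GFP in HEPG2 cells carrying a CAGA-GFP reporter, in DMEM with 1% FBS. Well GFP was summed per cell; Activity was normalised to unstimulated and stimulated DMSO wells, then concentration-response fitting.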
KB-3-1 cytotox: qHTS assay for MDR1-selective chemotherapeutics: Primary screen using the parental adenocarcinoma cell KB-3-1; actives 1.4% (n = 400,000); KB-3-1 viability, CellTiter-Glo ATP luminescence, 72 h; Potency, µM (series often up to 46.1 µM), most hits filed as cytotoxic; note: nearly all actives have a fitted effect of over 60% in size
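Parental KB-3-1 viability, qHTS format: 72 h compound exposure, 37 °C; CellTiter-Glo; media-only wells and DMSO plates as controls; concentration-effect fits on corrected data.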
HT1080 IDH1KD tx: qHTS for induction of synthetic lethality in tumor cells producing 2HG: qHTS for the HT-1080-IDH1KD cell line; HT-1080 IDH1 knockdown viability, ATP luminescence, 48 h; actives 2% (n = 360,000); Potency, µM (titrated, usually from 46.1 µM), most hits filed as cytotoxic
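After a 2 h attachment period, IDH1KD HT-1080 cells took pin-transferred compound for 48 h at 37 °C; ATP-based luminescence after 10 min room-temperature reagent incubation reported viability.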
Hits are given with their value; 0 = inactive; ? = inconclusive; - = no result shown; [ ] = dose if it differs, or a comment. Rows were chosen to be rich in hits. Some 6.6% of all compounds tested hit in one or more screens of this group. Calls come from the whole dose curve; as a rule, active = well fitted curve in the direction sought with a large enough effect; inconclusive = small, poorly fitted or top-dose-only effect, or another doubt; inactive = no such curve, though single readings can be large; an effect the other way counts as inactive or inconclusive.

SMILES	KB-V1 cytotox	HepG2 viability	HT1080-NT tox	TGFb inhibitor	KB-3-1 cytotox	HT1080 IDH1KD tx
Cc1ccc(C)c(Nc2cc(C)nc(-c3ccccc3O)n2)c1	0	0	?	?	2.6µM	?
CCCCCNC(=O)c1ccc2c(c1)nc(C)n2-c1cccc(C)c1	0	0	-	0	0	-
O=C(C[n+]1cccc2cc(Cl)ccc21)c1ccc(I)cc1	0	0	-	?	?	-
Cc1ccc(-c2ccc(=O)[nH]n2)cc1	?	0	0	0	0	0
FC(F)(F)Oc1ccccc1C(c1nnnn1Cc1ccccc1)N1CCN(C/C=C/c2ccccc2)CC1 (centres undefined)	?	0	0	?	0	0
CCCc1cc(=O)[nH]c(Nc2ccc(OCC)cc2)n1	-	0	-	-	-	-
COc1ccc2c(c1)C=C/C2=C\c1ccc(N(C)C)cc1	0	0	-	0	?	-
CCc1cccc(NC(=O)c2nc(-c3ccncc3)no2)c1	?	0	-	0	0	-
CCc1cc(C(=O)N2CCN(C(=O)c3ccccc3)CC2)sc1C	?	5µM	0	0	0	0
Cc1sc2ccccc2[n+]1CCC[n+]1c(C)sc2ccccc21	0	0	-	11.2µM	0	-
c1ccc(CCNc2ccc3c(c2)Cc2ccccc2-3)nc1	?	0	0	0	?	0
Cc1cccc(-c2nc(CSCC(=O)N3CCN(c4ccccc4)CC3)c(C)o2)c1	0	0	-	11.2µM	0	-
Cc1ccc(OCC(=O)c2cc(C)n(CC(F)(F)F)c2C)c([N+](=O)[O-])n1	?	0	0	0	?	?
C(=C1C=c2ccccc2=C1)c1ccc(N=Nc2ccc(C=C3C=c4ccccc4=C3)cc2)cc1	0	0	-	0	0	-
Cc1ccc(NC(=O)C2CCCN(c3nnc(C)c4c(C)n(-c5ccccc5)nc34)C2)c(Cl)c1 (centres undefined)	0	0	-	0	0	-
c1ccc2nc3c(nc2c1)c1ccccc1n3CCN1CCOCC1	?	0	0	0	0	13µM
COC(=O)c1cc(C)nc(Nc2nc(C(N)Cc3ccc(F)cc3)cs2)n1 (centres undefined)	0	0	0	?	0	0
Nc1[nH]n2c(=O)cc(-c3ccccc3)nc2c1N=Nc1ccc(S(N)(=O)=O)cc1	0	0	0	0	0	0
O=C(c1ccc(N2CCN(S(=O)(=O)c3ccccc3)CC2)c([N+](=O)[O-])c1)N1CCOCC1	3.7µM	0	0	0	0	0
O=C(CCCn1c(=O)c2cccn2c2cccnc21)Nc1ccccc1C(F)(F)F	-	0	-	0	-	-
CCCCNC(=S)Nc1ccc([N+](=O)[O-])cc1	?	0	?	11.2µM	?	?
O=C(N/N=C/c1ccccc1)c1ccc(CN2C(=O)c3cccc4cccc2c34)cc1	0	0	20.6µM	0	0	?
COCc1nnc(NC(=O)c2c(-c3c(Cl)cccc3Cl)noc2C)s1	0	0	?	0	0	20.6µM
CCOc1ccc(/C=C/c2nc(C#N)c(NCCCOC)o2)cc1	2.1µM	0	?	0	5.2µM	?
COc1ccccc1C(=O)Nc1nc(-c2ccc(S(=O)(=O)N3CCOCC3)cc2)cs1	4.6µM	0	?	0	15µM	?
SMILES	KB-V1 cytotox	HepG2 viability	HT1080-NT tox	TGFb inhibitor	KB-3-1 cytotox	HT1080 IDH1KD tx
Cc1ccc(N2C(=O)C(CC(=O)Nc3ccc(F)cc3)N(CCC3=CCCCC3)C2=O)cc1 (centres undefined)	?	0	-	13µM	?	-
O=C(/C=C/c1cccc(Cl)c1)Nc1cccc([S+](=O)([O-])Nc2ccccc2F)c1	0	-	-	-	0	-
COc1ccc(C2Nc3ccccc3C(=O)N2Cc2ccco2)cc1OC (centres undefined)	0	0	-	?	?	-
O=Cc1ccc(OCc2nnc(-c3ccccc3Br)o2)cc1	0	0	0	0	0	0
Cc1ccc2c(c1)c1c3n2CCN=C3CCC1	15µM	0	0	0	?	0
CCC(=O)N1CCc2cc(OC)c(OC)cc2C1COc1ccc(C(=O)OC)cc1 (centres undefined)	0	0	0[9.24 µM]	0	0	?
Cc1cccnc1C(NC(=O)C1CCN(CCOc2ccc(F)cc2)CC1)c1ccc(Cl)cc1 (centres undefined)	0	11µM	?	?	0	16µM
CCOc1ccc(CCNC(=O)c2cc3c(-c4ccccc4F)nn(C)c3s2)cc1OCC	0	0	-	0	?	-
Cc1ccc(-c2nnc(SCC(=O)NCCC(C)C)nc2-c2ccc(C)cc2)cc1	0	0	-	0	0	-
O=C(Nc1ccccc1Br)c1ccccc1-c1ccccc1	?	0	?	0	7.31µM	?
COc1ccccc1C(=O)Nc1nc2ccccc2s1	?	11µM	26µM	0	?	21µM
Cn1c(CN2CCN(c3ccc(Cl)cc3)CC2)nc2ccccc21	18µM	0	?	?	0	?
CCN(C[C@H]1N[C@@](CC)(C(=O)OC)[C@H]2C(=O)N(C)C(=O)[C@@H]12)C(=O)COC	0	0	0	0	0	0
COc1cccc(Cn2nnc(C(=O)NCCc3ccc(Cl)cc3)c2N)c1	0	17.8µM	0	?	0	0
COc1ccc(C(=O)/C=C/c2ccc(OC)c(CN3CCOCC3)c2)cc1	14.6µM	0	0	?	?	?
COc1ccc(C(CNC(=O)c2ccc(-c3ccccc3)cc2)N(C)C)cc1OC (centres undefined)	0	0	18.4µM	0	0	20.6µM
CC(CCNC(=O)c1ccccc1)(CCNC(=O)c1ccccc1)[N+](=O)[O-]	15µM	0	0	0	0	0
COc1ccc(CN=Cc2[nH]c3ccc(Br)c(Cl)c3c2O)cc1	0	0	?	0	0	10µM
Cc1ccc(NS(=O)(=O)c2ccc3c(c2)C(Cl)(Cl)C(=O)N3)cc1C	0	-	-	-	0	-
O=C(c1ccccc1)c1cc(Cl)ccc1N1C(=O)C=CC1=O	0	0	18.4µM	?	0	23.1µM
CCCOC(=O)C1=C(C)NC2=C(C(=O)CCC2)C1c1cccc(OC)c1OC (centres undefined)	0	0	0	0	0	0

Screening data from PubChem BioAssay.
